For seven compounds, growth results are on record in PubChem BioAssay (NCI).

Values joined by “and” are separate entries in the source; they are usually repeats but may differ in a detail not shown here. Identical values can stand only once. Compounds without any hit were thinned out: in the full panel of roughly 83,000, 20% have a hit.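 Treatment: one concentration, 48 hours, 96-well format. Scoring: percent growth, with anything below 10 considered active.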 Active and inactive are the calls of the source.

Test systems include HCT-15 colon; HT29 colon; SNB-75 CNS; SNB-19 CNS; U251 CNS; PC-3 prostate; SK-MEL-5 melanoma; UACC-62 melanoma; LOX IMVI melanoma; SK-MEL-28 melanoma; SK-MEL-2 melanoma; EKVX NSCLC; SN12C renal; UO-31 renal; TK-10 renal; ACHN renal; CAKI-1 renal; A498 renal; CCRF-CEM leukemia; MOLT-4 leukemia.
Common to all, as to assay: NCI-60 one-dose screen, 48 h (100 = growth as untreated, 0 = no growth, -100 = all killed)
Details in all cases: 10 µM unless noted

In the case of `NC(=O)c1c(NC(=O)/C=C/c2cccs2)sc2c1CCC(=O)C2`, the growth with HCT-15 colon was 13.1% (inactive); in the assay with HT29 colon it was 15.8% (inactive); in the assay on SNB-75 CNS it was 56.5% (inactive); in the assay on SNB-19 CNS it was 64.5% (inactive); with U251 CNS it was 22.2% (inactive); in the assay on PC-3 prostate it was 13.4% (inactive). Moreover, the growth with SK-MEL-5 melanoma is 24.4% (inactive); in the assay with UACC-62 melanoma, 16.9% (inactive); with LOX IMVI melanoma, 18.4% (inactive); in the assay with SK-MEL-28 melanoma, 41.8% (inactive); in the assay with SK-MEL-2 melanoma, 49.7% (inactive); in the assay on EKVX NSCLC, 40.4% (inactive). The growth is 23.1% (inactive) in the assay with SN12C renal; 5.7% (active) in the assay on UO-31 renal; 43.9% (inactive) with TK-10 renal; 5.27% (active) in the assay with ACHN renal; 14.2% (inactive) in the assay on CAKI-1 renal; 115% (inactive) with A498 renal. The growth is 10.5% (inactive) in the assay on CCRF-CEM leukemia and 21.8% (inactive) in the assay with MOLT-4 leukemia.

Turning to `CCCCCCCCn1ccc2cc(NC(=O)CN3CCN(c4nc(C)cc(N5CCCCC5)n4)CC3)ccc21`, the growth in the assay on HCT-15 colon is 73.2% (inactive); in the assay with HT29 colon, 57.4% (inactive); in the assay on SNB-75 CNS, 87.6% (inactive); in the assay with SNB-19 CNS, 94.3% (inactive); with U251 CNS it was 80.4% (inactive); in the assay with PC-3 prostate, 71.8% (inactive). For the same compound, the growth in the assay with SK-MEL-5 melanoma was 82.1% (inactive); in the assay with UACC-62 melanoma, 81.2% (inactive); in the assay on LOX IMVI melanoma, 103% (inactive); in the assay on SK-MEL-28 melanoma, 94.6% (inactive); in the assay on SK-MEL-2 melanoma, 114% (inactive); with EKVX NSCLC it was 79.4% (inactive). The growth in the assay on SN12C renal is 91.9% (inactive); with UO-31 renal, 58.4% (inactive); with TK-10 renal, 98.5% (inactive); in the assay on ACHN renal, 91.7% (inactive); with CAKI-1 renal, 86.8% (inactive); in the assay on A498 renal, 104% (inactive). Also, the growth with CCRF-CEM leukemia was -43.6% (active); in the assay with MOLT-4 leukemia, 0.667% (active).

Regarding `O=C1Nc2ccccc2/C1=C/c1cccn1CCCCCn1c2ccccc2c(=O)c2ccccc21`, the growth was 28.9% (inactive) with HCT-15 colon; 89.5% (inactive) in the assay with HT29 colon; 86.7% (inactive) in the assay with SNB-75 CNS; 95.3% (inactive) in the assay with SNB-19 CNS; 93.4% (inactive) with U251 CNS; 42% (inactive) in the assay on PC-3 prostate. The growth in the assay with SK-MEL-5 melanoma is 32.2% (inactive); with UACC-62 melanoma, 48.2% (inactive); in the assay on LOX IMVI melanoma, 80.3% (inactive); in the assay on SK-MEL-28 melanoma, 88.1% (inactive); in the assay with SK-MEL-2 melanoma, 84% (inactive); in the assay with EKVX NSCLC it was 71.8% (inactive). Besides, the growth in the assay on SN12C renal is 97.1% (inactive); in the assay with UO-31 renal, 49.3% (inactive); with TK-10 renal, 93.8% (inactive); in the assay with ACHN renal it was 55.1% (inactive); with CAKI-1 renal it was 65.9% (inactive); in the assay with A498 renal it was 108% (inactive). Further, the values for the growth with CCRF-CEM leukemia and with MOLT-4 leukemia were 44.9% (inactive) and 46% (inactive), respectively.

On to `CCOC(=O)N(O)c1ccc(/C=C/c2ccccc2)cc1`, for which the growth with HCT-15 colon was 69.8% (inactive) and 72.3% (inactive); in the assay on HT29 colon, 66.8% (inactive) and 53.7% (inactive); with SNB-75 CNS, 93.6% (inactive) and 96.4% (inactive); with SNB-19 CNS, 91.2% (inactive) and 74.5% (inactive); with U251 CNS it was 54.6% (inactive) and 58.1% (inactive); in the assay with PC-3 prostate, 55% (inactive) and 67.5% (inactive). In addition, the growth in the assay with SK-MEL-5 melanoma was 66.2% (inactive) and 57.1% (inactive); in the assay with UACC-62 melanoma, 29.4% (inactive) and -29.2% (active); in the assay with LOX IMVI melanoma, 60.2% (inactive) and 58.5% (inactive); with SK-MEL-28 melanoma, 103% (inactive) and 108% (inactive); in the assay with SK-MEL-2 melanoma it was 66.5% (inactive) and 53.1% (inactive); in the assay on EKVX NSCLC it was 91.8% (inactive). Besides, the growth in the assay with SN12C renal is 66.3% (inactive) and 62.6% (inactive); in the assay with UO-31 renal, 56.2% (inactive) and 57.4% (inactive); in the assay with TK-10 renal, 4.6% (active); with ACHN renal, 76.2% (inactive) and 70.3% (inactive); with CAKI-1 renal, 51.7% (inactive) and 81.4% (inactive); with A498 renal, -67.4% (active) and -83.1% (active). The growth in the assay on CCRF-CEM leukemia was 55.2% (inactive) and 63% (inactive); in the assay on MOLT-4 leukemia, 59.4% (inactive) and 60.9% (inactive).

On to `Cc1c(C(C)(C)O)cn2ncnc(Oc3ccc(NC(=O)Nc4ccc(Cl)c(C(F)(F)F)c4)cc3)c12`, for which the growth was 36.8% (inactive) in the assay on HCT-15 colon; 34.6% (inactive) in the assay on HT29 colon; 33.8% (inactive) in the assay on SNB-75 CNS; 30.8% (inactive) in the assay with SNB-19 CNS; 31.8% (inactive) in the assay on U251 CNS; 21.5% (inactive) in the assay with PC-3 prostate. Also, the growth was 56.2% (inactive) in the assay with SK-MEL-5 melanoma; 55.5% (inactive) in the assay with UACC-62 melanoma; -9.63% (active) in the assay on LOX IMVI melanoma; 53.1% (inactive) in the assay on SK-MEL-28 melanoma; 75.9% (inactive) with SK-MEL-2 melanoma; 30.8% (inactive) in the assay with EKVX NSCLC. In addition, the growth in the assay with SN12C renal was 44.3% (inactive); with UO-31 renal, 50.9% (inactive); with TK-10 renal it was 45.9% (inactive); with ACHN renal, 21% (inactive); in the assay on CAKI-1 renal, 29.2% (inactive); in the assay on A498 renal, 11.6% (inactive). Also, the values for the growth in the assay with CCRF-CEM leukemia and with MOLT-4 leukemia were 34.1% (inactive) and 18.2% (inactive), respectively.

As to `C#CCOc1cccc(Nc2ncc3ncn(C4CCN(C(=O)CCl)C4)c3n2)c1` (stereo not given), the growth in the assay on HCT-15 colon was 6.97% [6.25 µM] (active); in the assay on HT29 colon, 23.4% [6.25 µM] (inactive); in the assay on SNB-75 CNS, 72.6% [6.25 µM] (inactive); in the assay on SNB-19 CNS, 64.6% [6.25 µM] (inactive); with U251 CNS, 43.2% [6.25 µM] (inactive); in the assay with PC-3 prostate, 74.9% [6.25 µM] (inactive). Besides, the growth was 39.1% [6.25 µM] (inactive) in the assay on SK-MEL-5 melanoma; 44.8% [6.25 µM] (inactive) in the assay with UACC-62 melanoma; -55.1% [6.25 µM] (active) with LOX IMVI melanoma; 78% [6.25 µM] (inactive) in the assay with SK-MEL-28 melanoma; 61.9% [6.25 µM] (inactive) in the assay with SK-MEL-2 melanoma; 91.3% [6.25 µM] (inactive) in the assay with EKVX NSCLC. Moreover, the growth in the assay with SN12C renal is 13.2% [6.25 µM] (inactive); in the assay with UO-31 renal, 29.9% [6.25 µM] (inactive); in the assay on TK-10 renal it was -34.9% [6.25 µM] (active); in the assay with ACHN renal it was -31.2% [6.25 µM] (active); with CAKI-1 renal it was 49.3% [6.25 µM] (inactive); with A498 renal, 89.2% [6.25 µM] (inactive). The growth is -16.6% [6.25 µM] (active) in the assay on CCRF-CEM leukemia and 5.59% [6.25 µM] (active) with MOLT-4 leukemia.

For `C[C@@H]1O[C@@H](O[C@H]2[C@@H](OC(=O)[C@]34CCC(C)(C)C[C@H]3C3=CC[C@@H]5[C@@]6(C)C[C@H](O)[C@H](O[C@@H]7O[C@H](CO)[C@@H](O)[C@H](O)[C@H]7O)[C@@](C)(CO)[C@@H]6CC[C@@]5(C)[C@]3(C)C[C@H]4O)OC[C@@H](O)[C@@H]2O)[C@H](O)[C@H](O[C@@H]2OC[C@@H](O)[C@H](O[C@@H]3OC[C@](O)(CO)[C@H]3O[C@@H]3OC[C@@H](O)[C@H](O)[C@H]3O)[C@H]2O)[C@H]1O[C@@H]1OC[C@](O)(CO)[C@H]1O`, the growth in the assay with HCT-15 colon was 86.4% (inactive); in the assay on HT29 colon, 60.3% (inactive); in the assay on SNB-75 CNS it was 92.6% (inactive); with SNB-19 CNS it was 80.7% (inactive); in the assay on U251 CNS, 42% (inactive); in the assay with PC-3 prostate it was 66% (inactive). In addition, the growth is 88.3% (inactive) with SK-MEL-5 melanoma; 79.2% (inactive) with UACC-62 melanoma; 81.3% (inactive) in the assay on LOX IMVI melanoma; 9.31% (active) in the assay on SK-MEL-28 melanoma; 17.5% (inactive) with SK-MEL-2 melanoma; 39.7% (inactive) in the assay with EKVX NSCLC. Further, the growth was 25.5% (inactive) with SN12C renal; 28.6% (inactive) in the assay with UO-31 renal; 74.2% (inactive) with TK-10 renal; 78% (inactive) in the assay with ACHN renal; 71.8% (inactive) in the assay on CAKI-1 renal; 5.96% (active) in the assay with A498 renal. The growth with CCRF-CEM leukemia was 86% (inactive); in the assay on MOLT-4 leukemia, 86.6% (inactive).
